Data as given in PubChem BioAssay (NCI).
This is part of a sample that, as a whole, favours compounds with a hit. Of some 79,000 tested, about 15% had one in any assay. Cut-off read from the data, not from the text of the source: active = growth inhibition above about 70%; inactive = the rest.

Columns and labels:
[1] = NCI Yeast Anticancer Drug Screen. Data for the rad50 strain (AID 155);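 note: 0% = growth of vehicle-only cultures of the same strain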; settings: S. cerevisiae rad50 strain growth inhibition; at 50.0 µM; active compounds read high
Method in brief: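 Vehicle-treated cultures provide the reference for the growth inhibition reported for compound-exposed, repair-deficient yeast.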

[2] = NCI Yeast Anticancer Drug Screen. Data for the mec2-1 strain (AID 157); settings: S. cerevisiae mec2-1 strain, at 50.0 µM, active compounds read high
Method in brief: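 Readout is yeast growth inhibition, normalised to vehicle-treated controls, in the mec2-1 strain exposed to compound.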

[3] = NCI Yeast Anticancer Drug Screen. Data for the sgs1 mgt1 strain (AID 161);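 note: 0% = growth of cultures given vehicle only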; settings: S. cerevisiae sgs1 mgt1 strain, at 50.0 µM, active compounds read high
Method in brief: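 This yeast growth screen uses a strain with defined DNA-repair lesions; compound-treated growth is compared with vehicle-treated growth.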

[4] = NCI Yeast Anticancer Drug Screen. Data for the cln2 rad14 strain (AID 165);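 note: 0% = growth equal to vehicle treated cultures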; settings: S. cerevisiae cln2 rad14 strain, at 50.0 µM, active compounds read high
Method in brief: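 Relative to vehicle controls, growth inhibition of compound-treated cln2 rad14 yeast was recorded.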

[5] = NCI Yeast Anticancer Drug Screen. Data for the bub3 strain (AID 167); settings: S. cerevisiae bub3 mutant strain, at 50.0 µM, active compounds read high
Method in brief: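 Mutant yeast screening strain plus compound; vehicle-treated cultures serve as the 0% inhibition reference.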

[6] = NCI Yeast Anticancer Drug Screen. Data for the mlh1 rad18 strain (AID 175); settings: S. cerevisiae mlh1 rad18 strain growth inhibition; at 50.0 µM; active compounds read high
Method in brief: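 Test agents were incubated with a yeast strain of defined genotype (DNA damage repair defect). Inhibition of growth was derived by comparison with vehicle-exposed cultures.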

Measured: growth inhibition

CC1CCC(C(=O)O)CC1 (stereo unspecified)
inactive: [1] -16.9% | [2] -9% | [3] -2% | [4] 21.8% | [5] -0.85% | [6] -14.2%

CC(C)C1c2ccccc2C(=O)C1C(N)=O (stereo unspecified)
inactive: [1] -16.9% | [2] -11.4% | [3] -12.8% | [4] -22.6% | [5] -4.55% | [6] -10.4%

Cc1ccccc1-c1nnc(-c2ccc3ccccc3c2)o1
inactive: [1] 7.3% | [2] -4.25% | [3] -4.65% | [4] -36.5% | [5] 1.05% | [6] -1.05%

O=CNC(CSC(=O)c1ccccc1)C(=O)O (stereo unspecified)
inactive: [1] -0.35% | [2] -3.75% | [3] -7.2% | [4] -15.2% | [5] -11.7% | [6] -12.7%

CCOC(=O)C1SCSCC1=O (stereo unspecified)
inactive: [1] -1.1% | [2] -1.7% | [3] -5.55% | [4] -30.2% | [5] -20.6% | [6] 6%

CC12CCC3c4ccc(Cc5ccc([N+](=O)[O-])cc5)cc4CCC3C1CCC2=O (stereo unspecified)
inactive: [1] 32.6% | [2] 9.2% | [3] 10.8% | [4] 19.7% | [5] 1.05% | [6] 25.6%

C(=C/c1ccc(-c2ccccc2)cc1)/C=C/c1ccc(-c2ccccc2)cc1
inactive: [1] 3.3% | [2] 4% | [3] -0.2% | [4] -29.2% | [5] 6.95% | [6] 17.9%

C/C(=N\Nc1ccc([N+](=O)[O-])cc1)C(=O)N(C)Nc1ccccc1
inactive: [1] -6% | [2] -54.2% | [3] -38% | [4] -5.7% | [5] -59.7% | [6] -5.4%

CCOC(=O)NN1C(=O)C(=P(c2ccccc2)(c2ccccc2)c2ccccc2)C(C(=O)OC)=C1C
inactive: [1] -4.05% | [2] 4.45% | [3] -6.75% | [4] 11.8% | [5] -6.65% | [6] -4.85%

CCOC(=O)NC(=O)c1cn(CCSCCOC(=O)NCCCCCCNC(=O)OCCSCCn2cc(C(=O)NC(=O)OCC)c(=O)[nH]c2=O)c(=O)[nH]c1=O
inactive: [1] 28.7% | [2] 20.6% | [3] 11.9% | [4] 12.9% | [5] -51.2% | [6] 23.2%

CN1c2ccccc2C2CC(CC#N)CC(=O)C21 (stereo unspecified)
inactive: [1] 18.9% | [2] 13.7% | [3] -8.1% | [4] -12.2% | [5] -20.2% | [6] 20.2%

CC(=O)c1ccccc1C(=O)O
inactive: [1] 6.05% | [2] 7.45% | [3] -6.65% | [4] 7.6% | [5] 6.25% | [6] -9.55%

CCC(=O)CCc1ccc(OC)cc1
inactive: [1] 4.55% | [2] -6.75% | [3] -3.85% | [4] -20.6% | [5] -12.2% | [6] -13.8%

O=C(CCCCC(=O)Oc1ccc([N+](=O)[O-])cc1)Oc1ccc([N+](=O)[O-])cc1
inactive: [1] 10.9% | [2] 3.25% | [3] 13.3% | [4] 32% | [5] 3.4% | [6] 33%

CC(=O)N1CC(C)CC2OC3(CCC4C5CCC6CC(=O)CCC6(C)C5C(=O)C4C3C)C(C)C21 (stereo unspecified)
inactive: [1] -0.65% | [2] -13.1% | [3] -9.15% | [4] -0.75% | [5] -5.9% | [6] -3.75%

COc1ccc(C2(C=O)NC(=O)NC2=O)cc1 (stereo unspecified)
inactive: [1] -2.25% | [2] -22.9% | [3] -13.5% | [4] 36% | [5] -2.6% | [6] 9%

C=C1C(=O)OC2CC(C)C3CC(OCCCl)OC(OCCCl)C3(C)CC12 (stereo unspecified)
inactive: [1] 13.8% | [2] 7.65% | [3] -3.05% | [4] 7.25% | [5] 5.65% | [6] -6.2%

CCOC/C(=N\NC(N)=O)c1ccccc1
inactive: [1] -16.8% | [2] -22.2% | [3] -22.9% | [4] -1.85% | [5] 9.3% | [6] -20.3%

CC/C(C)=N/NC(=O)c1ccc([N+](=O)[O-])cc1
inactive: [1] 22.7% | [2] 12% | [3] 20.8% | [4] 8.6% | [5] 0.95% | [6] 16.6%

CC(=O)N=C1N(/C=C2\C(=O)Oc3ccccc3C2=O)C(=O)/C(=C/c2ccc(NC(C)=O)cc2)N1C
inactive: [1] -32.8% | [2] -26.3% | [3] 34.2% | [4] 7.7% | [5] -31.1% | [6] -12.3%

Nc1nc(N)c2nc3c(nc2n1)CCCC3
inactive: [1] -15.9% | [2] -35.7% | [3] -18.3% | [4] 8.95% | [5] -13.1% | [6] -25.7%

N#Cc1c(-c2ccco2)cc(-c2ccccc2)[nH]c1=O
inactive: [1] 31.8% | [2] 8.1% | [3] 18.1% | [4] 33.3% | [5] 9.7% | [6] 25.6%

C=Cc1ccccc1N=NC(C(=O)OC)=P(c1ccccc1)(c1ccccc1)c1ccccc1
inactive: [1] -24.2% | [2] 20.9% | [3] -1.2% | [4] -6.75% | [5] -4.05% | [6] -10.9%

CC[N+](C)(C)c1ccc(/C=C(/C#N)C(=O)OC)cc1
inactive: [1] 7.55% | [2] 9.8% | [3] 12.8% | [4] 11.2% | [5] -1.2% | [6] -1.55%

Cc1ccc(C)n1-c1ccc(OCC(N)=O)cc1
inactive: [1] 16.3% | [2] 16.1% | [3] 12.7% | [4] -15.7% | [5] 12.6% | [6] 13.9%

CC(=O)Oc1cccc(C)c1
inactive: [1] -20.6% | [2] -4.75% | [3] -18.8% | [4] -28.4% | [5] -13.2% | [6] -5.65%

C1CC2N=NC1C21CC1.[Cl][Cu][Cl]
inactive: [1] 1.2% | [2] 1.7% | [3] -3.75% | [4] -8.15% | [5] 8.7% | [6] -10%

O=Cc1ccc(C(=O)O)cc1
inactive: [1] -1.35% | [2] -14.6% | [3] 0.25% | [4] -13.2% | [5] -12.8% | [6] -9.6%

COc1c2ccoc2c(S(=O)(=O)Nc2ccc(Cl)cc2)c2oc(C)cc(=O)c12
inactive: [1] 4.7% | [2] -29.9% | [3] -13.9% | [4] -8.15% | [5] -11.8% | [6] -24.8%

O=S(=O)(O)CCNC(=S)C(=S)NCCS(=O)(=O)O
inactive: [1] 29.1% | [2] 14.2% | [3] 7.75% | [4] 6.2% | [5] 8.7% | [6] 5.7%

CN(C)S(=O)(=O)C=C(c1ccccc1)c1ccccc1
inactive: [1] 1.25% | [2] 4.1% | [3] 17.4% | [4] -5.1% | [5] 15.3% | [6] -0.2%

O=c1[nH]c(O)c(/C=N/C(=S)NCc2ccccc2)c(=O)[nH]1
inactive: [1] -41% | [2] -37.9% | [3] -26.1% | [4] 5.9% | [5] -0.55% | [6] -12.3%

CCCCCCC(N)(CCCCCC)C(=O)Nn1c(C)ccc1C
inactive: [1] 45% | [2] 13.1% | [3] 9.8% | [4] -20.6% | [5] 4.25% | [6] 31.2%

OCCCCN1CCCCC1
inactive: [1] -1% | [2] -1.95% | [3] -13.2% | [4] 2.5% | [5] -0.85% | [6] -5.05%

C=C(Cl)C(Cl)(CBr)CCC(Br)C(C)(C)Cl (stereo unspecified)
inactive: [1] 20.6% | [2] 41% | [3] 51.5% | [4] 22.4% | [5] 42.6% | [6] -22.8%

CC(NC(=O)C(N)CCC(=O)O)C(=O)NCP(=O)(O)O (stereo unspecified)
inactive: [1] -13.1% | [2] -49% | [3] 0.35% | [4] 26.4% | [5] 4.25% | [6] 8%
